Sampled rows, rich in hits. Any-hit rate of the full collection: about 2.4%.
HSF1 inhib: HSF1 inhibition; NIH3T3-HGL HSE-luciferase, MG132-induced, luminescence 8 h; active compounds read low; 0.77% of 300,000 active; AID 2098; activity change, negative = inhibition, % at 7.5 µM (by protocol);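 active means more than half of replicate wells show activity change below -50%, luminescence cut by over half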;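 further: luciferase reports HSF-1 transcriptional activity via heat shock element; 0% = median of DMSO wells and -100% = zero luminescence signal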
STAT3 inh-1: inhibitors of IL-6 induced STAT3 signaling; U3A cells, IL-6 STAT3-luciferase reporter, luminescence; host cell line lacks STAT1; AID 862; inhibition, % at 5.5 µM; 0.89% of 190,000 active;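 active means inhibition above the mean inhibition across all screened compounds plus 3 SD, cut at about 44% in these data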;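 further: 0% = DMSO only wells and 100% = 100 µM nifuroxazide control wells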
STAT1 blocker: inhibitors of IFN-gamma induced STAT1 signaling | NIH 3T3 STAT1-luciferase reporter, luminescence | inhibition, % at 5.5 µM | 0.35% of 200,000 active;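 active means inhibition above a set limit, the mean inhibition across all tested compounds plus 3 SD, cut at about 34% in these data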;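 further: 0% = IFN-gamma with DMSO and 100% = IFN-gamma with 300 µM nifuroxazide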
HSP90 inh: inhibitors of HSP90 luciferase refolding in rabbit reticulocyte lysate | luciferase refolding luminescence, 3 h | inhibition, % at 5.6 µM | 0.91% of 290,000 active | AID 1789;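 active means inhibition above the screen-wide mean plus 3 SD, computed separately per campaign, cut at about 16% in these data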;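 further: 0% = DMSO wells and 100% = 60 µM geldanamycin wells; inhibitors lower the luminescence because luciferase stays unfolded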
PPC-1+TRAIL kill: PPC-1 cancer cell killing with TRAIL present; PPC-1 cells + TRAIL, ATPLite viability luminescence; cell killing (% activity), % at 4 µM or 5 µM; 0.41% of 220,000 active; AID 1443;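 active means cell killing above 50% in the first pass at 4 µM, then a duplicate retest at 5 µM averaging 50% or more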;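 further: plate controls were cells with TRAIL plus DMSO for no effect and medium-only wells lacking cells for full effect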
TRAIL sens C8: caspase-8 TRAIL sensitization. NB7+C8 cells + TRAIL, ATPlite viability luminescence. inhibition (viability loss, TRAIL sensitization), % at 10 µM. 1% of 360,000 active;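 active means compounds causing at least 50% loss of cell viability in the single-dose screen, relative to plate controls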
STAT3 inh-2: confirmation of STAT3 signaling inhibitors | U3A cells, IL-6 STAT3 luciferase reporter, luminescence; cell line lacks STAT1 | 45% of 1,200 active | shares compounds with STAT3 inh-1 | inhibition, % at 5.7 µM;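 active means inhibition above the hit cutoff computed for the primary STAT3 screen, cut at about 44% in these data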;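 further: 0% = IL-6 plus DMSO and 100% = IL-6 plus nifuroxazide control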
NFkB inh STAT3ct: NF-kappaB inhibition in STAT3 inhibitor counter-screen; shares compounds with STAT3 inh-1; HEK293T NF-kB luciferase reporter, TNF-alpha induced; inhibition, % at 5.7 µM; 36% of 1,200 active;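 active means inhibition above the mean of solvent-only control wells plus 3 SD, cutoff set per campaign, cut at about 13% in these data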;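 further: 0% = TNF-alpha with DMSO and 100% = TNF-alpha with MG high control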
STAT1 inh STAT3c: counter-screen for STAT3 inhibitors: STAT1 inhibition; inhibition, % at 5.7 µM; NIH 3T3 STAT1-luciferase reporter, IFN-gamma induced, luminescence; shares compounds with STAT3 inh-1; 27% of 1,200 active;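 active means inhibition above the mean plus 3 SD of solvent-only control wells, limit set per screening run, cut at about 16% in these data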;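 further: 0% = DMSO with IFN-gamma and 100% = nifuroxazide control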
Starred values were filed as active, the others as inactive; · = no result given.

SMILES	HSF1 inhib	STAT3 inh-1	STAT1 blocker	HSP90 inh	PPC-1+TRAIL kill	TRAIL sens C8	others
c1cn2c(Nc3ccc4c(c3)OCCO4)c(-c3ccc(N4CCOCC4)cc3)nc2cn1	3	·	·	-6	14	22
CC(=O)Nc1ccc(NC(=O)Cn2cnc3c(cnn3C(C)(C)C)c2=O)cc1	2	-10	-3	-3	7	·
COCCNC(=O)C1(C)CCCN(C(=O)c2ccccc2F)C1 (stereo not given)	·	·	·	·	·	-5
Cc1cccc(C(=O)NNC2=CC(=O)CC(C)(C)C2)c1O	6	·	·	0	-4	5
O=C(Nc1ccc(N2CCN(C(=O)c3ccco3)CC2)c(Cl)c1)c1cc2ccccc2o1	-74*	48*	9	2	21	61*	STAT3 inh-2=48*;NFkB inh STAT3ct=11;STAT1 inh STAT3c=4
CCOc1ccc(N/C=C/C(=O)c2ccccc2)c([N+](=O)[O-])c1	-33	85*	14	15	73*	91*	STAT3 inh-2=59*;NFkB inh STAT3ct=45*;STAT1 inh STAT3c=-30
COc1ccc(/C(C)=N/NC(=O)CNC(=O)COc2ccccc2)c(OC)c1	-7	·	·	-2	·	5
COc1ccccc1C(CNc1ccc(S(=O)(=O)N2CCCC2)cc1[N+](=O)[O-])N(C)C (stereo not given)	4	·	·	1	·	65*
Cc1ccc(C(=O)OCC(=O)Nc2cccc(S(=O)(=O)N3CCCCC3)c2)s1	·	·	·	·	·	-9
O=C(Nc1ccc(-c2nc3ccccc3o2)cc1)c1ccc(N2C(=O)C3C4C=CC(C4)C3C2=O)cc1 (stereo not given)	-10	74*	7	1	30	40	STAT3 inh-2=68*;NFkB inh STAT3ct=17*;STAT1 inh STAT3c=-11
CC(=O)N1CCc2cc(S(=O)(=O)Nc3cccc(C(F)(F)F)c3)ccc21	-3	44*	21	1	-20	13	STAT3 inh-2=39;NFkB inh STAT3ct=2;STAT1 inh STAT3c=19*
Cc1csc(NC(=O)Cc2nn(C)c(=O)c3ccccc23)n1	-24	54*	22	3	17	17	STAT3 inh-2=60*;NFkB inh STAT3ct=18*;STAT1 inh STAT3c=21*
CCOC(=O)c1ccc(NC(=O)c2cccc(S(=O)(=O)N3CCOCC3)c2)cc1	1	58*	9	5	3	39	STAT3 inh-2=37;NFkB inh STAT3ct=3;STAT1 inh STAT3c=-4
COCCNC(=O)CN(C)S(=O)(=O)c1ccc(Br)cc1	-2	4	-1	-1	-4	-12
COC(=O)COc1ccc(S(=O)(=O)NCc2ccncc2)cc1	6	63*	20	1	13	1	STAT3 inh-2=54*;NFkB inh STAT3ct=5;STAT1 inh STAT3c=19*
COc1ccc(C(=O)O/N=C(\N)Cc2ccc(Cl)cc2)cc1OC	10	10	14	3	6	94*
CCCCCCCCN1C(=O)[C@H](CC(=O)NCCCOC)C[C@@]2(C(=O)OC)CCCCC=C12	·	·	·	·	·	-11
Cc1cc(NC(=O)CN2C(=O)C3CC=CCC3C2=O)no1 (stereo not given)	-6	12	2	1	-8	-1
Cc1nn(C)c(Cl)c1NC(=O)OCc1ccc(Cl)cc1Cl	-5	51*	21	0	7	25	STAT3 inh-2=36;NFkB inh STAT3ct=8;STAT1 inh STAT3c=5
Cc1ccc(-c2cc3onc(-c4ccccc4)c3c(=O)n2C)cc1	·	·	·	·	·	78*
Cc1cc(Cl)c(S(=O)(=O)N2CCCCCC2)cc1OCC(=O)NC1CCCCC1	-2	82*	10	-3	10	3	STAT3 inh-2=83*;NFkB inh STAT3ct=31*;STAT1 inh STAT3c=16*
COc1ccc(NS(=O)(=O)c2cccc(NC(=O)c3ccc(Cl)nc3)c2)cc1	-5	86*	30	2	27	30	STAT3 inh-2=84*;NFkB inh STAT3ct=38*;STAT1 inh STAT3c=24*
Cc1ccc(C(=O)/C=C/Nc2ccccc2C(N)=O)o1	1	8	-22	1	0	37
O=S(=O)(NCc1ccncc1)c1ccc(Br)s1	-6	83*	31	5	35	10	STAT3 inh-2=80*;NFkB inh STAT3ct=27*;STAT1 inh STAT3c=27*
COCCNC(=O)C1CCCN(C(=O)c2cc(-c3cccs3)oc2C)CC1 (stereo not given)	·	·	·	·	·	8
SMILES	HSF1 inhib	STAT3 inh-1	STAT1 blocker	HSP90 inh	PPC-1+TRAIL kill	TRAIL sens C8	others
CCCCn1c2c(c(=N)c3c1CCC3)CCC2	·	53*	24	2	-3	12	STAT3 inh-2=33;NFkB inh STAT3ct=-1;STAT1 inh STAT3c=22*
CCn1c2c(c(=N)c3c1CCC3)CCC2	-7	9	-4	-5	12	25
Cc1cc(/C=C2\SC(=O)N(C)C2=O)c(C)n1-c1ccc(S(N)(=O)=O)cc1	4	·	·	-1	·	-4
Cc1ccc2nc(-c3ccc(NC(=O)COC(=O)c4ccc([N+](=O)[O-])o4)cc3)sc2c1	-26	55*	-62	2	51*	71*	STAT3 inh-2=35;NFkB inh STAT3ct=-9;STAT1 inh STAT3c=-67
Cc1ccc(S(=O)(=O)N2C[C@@H](C)[C@]3(C2)[C@H](O)[C@H](OC(=O)NCc2ccccc2F)C[C@H]2C(=O)N(c4ccccc4)C(=O)[C@H]23)cc1	·	·	·	·	·	12
O=C(/C=C/c1ccccc1)C1C(=O)c2ccccc2C1=O	14	-8	-12	0	37	87*
O=S(=O)(NCC1CCCO1)c1ccc(-c2ccc(S(=O)(=O)NCC3CCCO3)cc2)cc1 (stereo not given)	-10	78*	25	0	31	47	STAT3 inh-2=84*;NFkB inh STAT3ct=33*;STAT1 inh STAT3c=22*
CC1C(=O)N(Cc2cn(CCC3OCCCO3)nn2)CCS(=O)(=O)N1Cc1ccc(-c2ccncc2)cc1 (stereo not given)	·	·	·	·	·	-11
O=C(COC(=O)CCN=C1NS(=O)(=O)c2ccccc21)NNC(=O)c1ccc(Cl)cc1	·	·	·	·	·	3
O=C(O)c1ccc(N=Nc2c(O)[nH]c3cc(Cl)ccc23)cc1	6	·	·	3	6	0
Cc1cc(Br)cn2c(Cc3ccsc3)c(-c3ccc(Cl)cc3)nc12	·	·	·	·	·	5
CCOc1ccc(CN(C)C(=O)CCc2ccc(S(=O)(=O)N3CCCCCC3)cc2)cc1	·	·	·	·	·	18
CCCCc1ccc(-c2ccc(C)cc2O)nc1	20	51*	-60	-1	34	43	STAT3 inh-2=17;NFkB inh STAT3ct=-37;STAT1 inh STAT3c=-113
NC(c1ccccc1)c1csc(Nc2ccc(C(F)(F)F)cn2)n1 (stereo not given)	·	·	·	·	·	4
C=CC[n+]1c(/C=C2\C=Cc3cc(C)ccc3N2CC)ccc2ccccc21	-3	88*	20	0	43	48	STAT3 inh-2=88*;NFkB inh STAT3ct=50*;STAT1 inh STAT3c=26*

Screening data from PubChem.
